Source: the supplement of paper PMC10849652
About 7,900 targets were measured; listed, in parts, are those with a hit and a random draw of the rest. About 0.6% of all pairs of compound and target were hits. Values without a mark were called inactive.

How the values were obtained:
Assay in all cases: log2 fold change, soluble protein after heating vs DMSO (PISA); higher = thermal stabilisation; K562 cells, 10 uM, 30 min; active = over 0.2 and 3.5 SD of the protein, either way, in both replicates (recomputed)
saracatinib = compound: CN1CCN(CCOc2cc(OC3CCOCC3)c3c(Nc4c(Cl)ccc5c4OCO5)ncnc3c2)CC1 [saracatinib]
How it was run: (§1)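 K562 cells at 2×10^6 cells/mL were treated for 30 min with 10 μM compound, and aliquots were heated for 3 min over 48°C-58°C before pooling. Extraction used PBS with 0.5% NP-40 at 4°C, and soluble protein was the supernatant after 21,000xg for 90 min, measured by TMTpro 16plex LC-MS/MS with channel sums equalised. Thermal stability values, relative to control samples and from duplicates, are log2 fold changes.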

sotrastaurin = compound: CN1CCN(c2nc(C3=C(c4c[nH]c5ccccc45)C(=O)NC3=O)c3ccccc3n2)CC1 [sotrastaurin]
How it was run: as §1

alvocidib = compound: CN1CC[C@H](c2c(O)cc(O)c3c(=O)cc(-c4ccccc4Cl)oc23)[C@H](O)C1 [alvocidib]
How it was run: as §1

Tubastatin A = compound: CN1CCc2c(c3ccccc3n2Cc2ccc(C(=O)NO)cc2)C1 [Tubastatin A]
How it was run: as §1

[1] = compound: CNC(=O)C1=CC=CC=C1NC2=NC(=NC=C2Cl)NC3=C(C=C(C=C3)N4CCOCC4)OC
How it was run: as §1

defactinib = compound: CNC(=O)c1ccc(Nc2ncc(C(F)(F)F)c(NCc3nccnc3N(C)S(C)(=O)=O)n2)cc1 [defactinib]
How it was run: as §1

rucaparib = compound: CNCc1ccc(-c2[nH]c3cc(F)cc4c3c2CCNC4=O)cc1 [rucaparib]
How it was run: as §1

[2] = compound: CNc1nc(-c2ccc3c(N)n[nH]c3c2)cc(N2C[C@@H](C(=O)NC3CCCCC3)CC[C@H]2C)n1
How it was run: as §1

encorafenib = compound: COC(=O)N[C@@H](C)CNc1nccc(-c2cn(C(C)C)nc2-c2cc(Cl)cc(NS(C)(=O)=O)c2F)n1 [encorafenib]
How it was run: as §1

[3] = compound: COC(=O)[C@H](CCSC)NC(=O)C1=C(C=C(C=C1)NC[C@H](CS)N)C2=CC=CC=C2
How it was run: as §1

[4] = compound: COC1=CC=C(C=C1)CN2C=CC3=C2C=C(C=C3)C(=O)NO
How it was run: as §1

filanesib = compound: CON(C)C(=O)N1N=C(c2cc(F)ccc2F)S[C@@]1(CCCN)c1ccccc1 [filanesib]
How it was run: as §1

zotarolimus = compound: CO[C@H]1C[C@@H]2CC[C@@H](C)[C@@](O)(O2)C(=O)C(=O)N2CCCC[C@H]2C(=O)O[C@H]([C@H](C)C[C@@H]2CC[C@H](n3cnnn3)[C@H](OC)C2)CC(=O)[C@H](C)/C=C(\C)[C@@H](O)[C@@H](OC)C(=O)[C@H](C)C[C@H](C)/C=C/C=C/C=C/1C [zotarolimus]
How it was run: as §1

idasanutlin = compound: COc1cc(C(=O)O)ccc1NC(=O)[C@@H]1N[C@@H](CC(C)(C)C)[C@](C#N)(c2ccc(Cl)cc2F)[C@H]1c1cccc(Cl)c1F [idasanutlin]
How it was run: as §1

alisertib = compound: COc1cc(Nc2ncc3c(n2)-c2ccc(Cl)cc2C(c2c(F)cccc2OC)=NC3)ccc1C(=O)O [alisertib]
How it was run: as §1

[5] = compound: COc1cc2nc(-c3cc(F)ccc3O)nc(N[C@@H]3CNC[C@H]3C(C)(C)O)c2cc1OC
How it was run: as §1

gefitinib = compound: COc1cc2ncnc(Nc3ccc(F)c(Cl)c3)c2cc1OCCCN1CCOCC1 [gefitinib]
How it was run: as §1

[6] = compound: COc1cccc2cc(-c3nc([C@H]4CC[C@H](C(=O)O)CC4)n4ncnc(N)c34)[nH]c12
How it was run: as §1

lapatinib = compound: CS(=O)(=O)CCNCc1ccc(-c2ccc3ncnc(Nc4ccc(OCc5cccc(F)c5)c(Cl)c4)c3c2)o1 [lapatinib]
How it was run: as §1

pictilisib = compound: CS(=O)(=O)N1CCN(Cc2cc3nc(-c4cccc5[nH]ncc45)nc(N4CCOCC4)c3s2)CC1 [pictilisib]
How it was run: as §1

MAP2K1 (UniProt Q02750)
log2 fold change (saracatinib): 0.02
log2 fold change (sotrastaurin): 0.028
log2 fold change (alvocidib): -0.05
log2 fold change (Tubastatin A): -0.018
log2 fold change [1]: -0.053
log2 fold change (defactinib): -0.011
log2 fold change (rucaparib): -0.049
log2 fold change [2]: -0.005
log2 fold change (encorafenib): 0.005
log2 fold change [3]: 0.009
log2 fold change [4]: 0.022
log2 fold change (filanesib): -0.05
log2 fold change (zotarolimus): -0.007
log2 fold change (idasanutlin): -0.047
log2 fold change (alisertib): -0.048
log2 fold change [5]: 0.02
log2 fold change (gefitinib): -0.011
log2 fold change [6]: 0.029
log2 fold change (lapatinib): -0.045
log2 fold change (pictilisib): 0.04

MAPRE3 (UniProt Q9UPY8)
UniProt Q9UPY8, sequence (Q9UPY8 whole entry, looked up): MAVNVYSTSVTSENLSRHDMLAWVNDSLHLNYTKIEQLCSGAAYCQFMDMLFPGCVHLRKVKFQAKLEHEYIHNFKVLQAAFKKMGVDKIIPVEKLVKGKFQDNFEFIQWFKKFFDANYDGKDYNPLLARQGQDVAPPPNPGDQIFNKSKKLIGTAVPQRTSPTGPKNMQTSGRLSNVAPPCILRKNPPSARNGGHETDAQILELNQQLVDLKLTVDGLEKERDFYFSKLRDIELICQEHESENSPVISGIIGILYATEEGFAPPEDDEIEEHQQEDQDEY
log2 fold change (saracatinib): -0.029
log2 fold change (sotrastaurin): -0.016
log2 fold change (alvocidib): -0.091
log2 fold change (Tubastatin A): -0.067
log2 fold change [1]: 0.025
log2 fold change (defactinib): -0.031
log2 fold change (rucaparib): 0.02
log2 fold change [2]: -0.016
log2 fold change (encorafenib): 0.017
log2 fold change [3]: 0.027
log2 fold change [4]: -0.242 (active)
log2 fold change (filanesib): 0.006
log2 fold change (zotarolimus): 0.013
log2 fold change (idasanutlin): 0.023
log2 fold change (alisertib): 0.022
log2 fold change [5]: 0.033
log2 fold change (gefitinib): 0.004
log2 fold change [6]: -0.013
log2 fold change (lapatinib): -0.044
log2 fold change (pictilisib): -0.008

MAD2L1 (UniProt Q13257)
UniProt Q13257, sequence (Q13257 whole entry, looked up): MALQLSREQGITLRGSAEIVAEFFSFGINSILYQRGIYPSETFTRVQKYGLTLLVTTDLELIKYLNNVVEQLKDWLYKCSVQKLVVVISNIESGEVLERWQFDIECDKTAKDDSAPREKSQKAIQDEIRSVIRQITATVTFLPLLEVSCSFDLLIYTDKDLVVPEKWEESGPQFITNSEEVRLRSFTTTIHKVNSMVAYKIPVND
log2 fold change (saracatinib): 0.037
log2 fold change (sotrastaurin): -0.056
log2 fold change (alvocidib): -0.109
log2 fold change (Tubastatin A): 0.01
log2 fold change [1]: 0.05
log2 fold change (defactinib): -0.112
log2 fold change (rucaparib): -0.058
log2 fold change [2]: -0.046
log2 fold change (encorafenib): -0.007
log2 fold change [3]: -0.04
log2 fold change [4]: -0.024
log2 fold change (filanesib): -0.042
log2 fold change (zotarolimus): 0.034
log2 fold change (idasanutlin): -0.12
log2 fold change (alisertib): -0.003
log2 fold change [5]: 0.048
log2 fold change (gefitinib): 0.008
log2 fold change [6]: 0.01
log2 fold change (lapatinib): -0.064
log2 fold change (pictilisib): 0.024

MED16 (UniProt Q9Y2X0)
UniProt Q9Y2X0, sequence (Q9Y2X0 whole entry, looked up): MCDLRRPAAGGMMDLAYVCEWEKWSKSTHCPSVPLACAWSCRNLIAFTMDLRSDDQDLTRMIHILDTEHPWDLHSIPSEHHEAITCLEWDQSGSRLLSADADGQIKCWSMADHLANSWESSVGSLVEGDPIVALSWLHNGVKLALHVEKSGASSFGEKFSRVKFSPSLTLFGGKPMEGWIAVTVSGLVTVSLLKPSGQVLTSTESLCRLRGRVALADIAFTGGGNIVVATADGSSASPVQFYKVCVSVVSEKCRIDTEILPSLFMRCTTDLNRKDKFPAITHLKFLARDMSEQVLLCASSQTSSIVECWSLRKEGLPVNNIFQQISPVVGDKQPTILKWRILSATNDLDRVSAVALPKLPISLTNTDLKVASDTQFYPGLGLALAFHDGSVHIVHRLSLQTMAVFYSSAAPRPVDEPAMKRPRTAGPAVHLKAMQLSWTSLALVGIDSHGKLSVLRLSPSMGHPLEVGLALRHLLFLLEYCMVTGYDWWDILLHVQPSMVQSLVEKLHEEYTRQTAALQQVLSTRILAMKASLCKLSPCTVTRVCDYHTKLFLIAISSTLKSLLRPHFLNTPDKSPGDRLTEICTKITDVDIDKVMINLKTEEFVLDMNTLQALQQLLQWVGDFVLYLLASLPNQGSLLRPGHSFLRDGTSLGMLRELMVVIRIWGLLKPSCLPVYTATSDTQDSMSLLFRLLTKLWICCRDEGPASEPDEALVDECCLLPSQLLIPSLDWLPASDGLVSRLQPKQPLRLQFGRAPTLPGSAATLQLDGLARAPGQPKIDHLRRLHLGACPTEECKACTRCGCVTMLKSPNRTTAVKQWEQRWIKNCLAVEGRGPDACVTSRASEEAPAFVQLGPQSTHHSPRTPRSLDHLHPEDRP
log2 fold change (saracatinib): -0.006
log2 fold change (sotrastaurin): -0.044
log2 fold change (alvocidib): -0.236
log2 fold change (Tubastatin A): -0.098
log2 fold change [1]: 0.074
log2 fold change (defactinib): -0.009
log2 fold change (rucaparib): -0.004
log2 fold change [2]: 0.043
log2 fold change (encorafenib): -0.025
log2 fold change [3]: -0.052
log2 fold change [4]: -0.032
log2 fold change (filanesib): 0.062
log2 fold change (zotarolimus): -0.029
log2 fold change (idasanutlin): 0.144
log2 fold change (alisertib): -0.024
log2 fold change [5]: -0.063
log2 fold change (gefitinib): 0.016
log2 fold change [6]: 0.005
log2 fold change (lapatinib): 0.064
log2 fold change (pictilisib): 0.011

MAP3K7 (UniProt O43318)
log2 fold change (saracatinib): -0.07
log2 fold change (sotrastaurin): -0.146
log2 fold change (alvocidib): -0.072
log2 fold change (Tubastatin A): 0.054
log2 fold change [1]: 0.023
log2 fold change (defactinib): -0.023
log2 fold change (rucaparib): 0.099
log2 fold change [2]: -0.035
log2 fold change (encorafenib): 0.1
log2 fold change [3]: -0.011
log2 fold change [4]: 0.105
log2 fold change (filanesib): 0.026
log2 fold change (zotarolimus): -0.074
log2 fold change (idasanutlin): -0.03
log2 fold change (alisertib): 0.084
log2 fold change [5]: 0.065
log2 fold change (gefitinib): 0.016
log2 fold change [6]: -0.054
log2 fold change (lapatinib): -0.058
log2 fold change (pictilisib): 0.088

LEMD3 (UniProt Q9Y2U8)
UniProt Q9Y2U8, sequence (Q9Y2U8 whole entry, looked up): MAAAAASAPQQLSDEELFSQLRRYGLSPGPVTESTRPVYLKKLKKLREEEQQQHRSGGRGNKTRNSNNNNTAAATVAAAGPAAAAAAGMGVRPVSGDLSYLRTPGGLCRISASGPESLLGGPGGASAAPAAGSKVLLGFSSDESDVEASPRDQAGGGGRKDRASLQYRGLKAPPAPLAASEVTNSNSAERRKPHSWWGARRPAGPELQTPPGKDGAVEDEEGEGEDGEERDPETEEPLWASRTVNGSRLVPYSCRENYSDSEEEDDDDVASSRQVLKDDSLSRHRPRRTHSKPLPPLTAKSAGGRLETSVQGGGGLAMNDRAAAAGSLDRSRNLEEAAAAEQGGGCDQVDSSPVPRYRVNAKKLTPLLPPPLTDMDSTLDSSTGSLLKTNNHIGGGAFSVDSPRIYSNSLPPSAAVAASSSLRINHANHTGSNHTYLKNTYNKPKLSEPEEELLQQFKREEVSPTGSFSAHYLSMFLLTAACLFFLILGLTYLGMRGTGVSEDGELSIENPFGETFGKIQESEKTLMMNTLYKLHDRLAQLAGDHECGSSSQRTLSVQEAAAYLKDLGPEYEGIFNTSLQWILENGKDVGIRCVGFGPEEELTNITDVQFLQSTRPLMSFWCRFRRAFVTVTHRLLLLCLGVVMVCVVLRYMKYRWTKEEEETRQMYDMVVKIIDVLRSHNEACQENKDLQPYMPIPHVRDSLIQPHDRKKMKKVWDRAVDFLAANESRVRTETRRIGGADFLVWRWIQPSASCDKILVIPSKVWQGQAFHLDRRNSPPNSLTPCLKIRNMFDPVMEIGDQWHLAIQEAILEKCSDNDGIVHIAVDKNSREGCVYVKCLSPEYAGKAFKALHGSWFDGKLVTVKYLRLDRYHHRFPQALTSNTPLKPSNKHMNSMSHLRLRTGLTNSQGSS
log2 fold change (saracatinib): -0.014
log2 fold change (sotrastaurin): 0.013
log2 fold change (alvocidib): -0.057
log2 fold change (Tubastatin A): 0.062
log2 fold change [1]: 0.068
log2 fold change (defactinib): -0.111
log2 fold change (rucaparib): 0.027
log2 fold change [2]: 0.039
log2 fold change (encorafenib): 0.026
log2 fold change [3]: -0.075
log2 fold change [4]: 0.036
log2 fold change (filanesib): 0
log2 fold change (zotarolimus): 0.107
log2 fold change (idasanutlin): -0.023
log2 fold change (alisertib): 0.073
log2 fold change [5]: -0.001
log2 fold change (gefitinib): -0.013
log2 fold change [6]: 0.069
log2 fold change (lapatinib): 0.044
log2 fold change (pictilisib): 0.047

ILF2 (UniProt Q12905)
UniProt Q12905, sequence (Q12905 whole entry, looked up): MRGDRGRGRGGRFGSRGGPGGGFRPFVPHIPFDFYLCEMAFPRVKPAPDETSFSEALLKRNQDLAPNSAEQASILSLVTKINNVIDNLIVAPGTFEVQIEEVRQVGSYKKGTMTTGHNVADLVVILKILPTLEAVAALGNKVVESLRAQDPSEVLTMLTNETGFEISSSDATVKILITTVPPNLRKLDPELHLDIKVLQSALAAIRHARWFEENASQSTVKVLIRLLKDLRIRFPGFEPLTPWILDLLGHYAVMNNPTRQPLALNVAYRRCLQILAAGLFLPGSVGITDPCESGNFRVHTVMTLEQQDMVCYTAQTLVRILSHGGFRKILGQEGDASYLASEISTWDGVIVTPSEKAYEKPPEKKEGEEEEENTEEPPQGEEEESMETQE
log2 fold change (saracatinib): 0.039
log2 fold change (sotrastaurin): 0.041
log2 fold change (alvocidib): 0.325
log2 fold change (Tubastatin A): -0.058
log2 fold change [1]: 0.015
log2 fold change (defactinib): 0.491 (active)
log2 fold change (rucaparib): 0.19
log2 fold change [2]: 0.04
log2 fold change (encorafenib): 0.028
log2 fold change [3]: 0.012
log2 fold change [4]: 0.086
log2 fold change (filanesib): 0.101
log2 fold change (zotarolimus): -0.024
log2 fold change (idasanutlin): 0.084
log2 fold change (alisertib): -0.146
log2 fold change [5]: 0.068
log2 fold change (gefitinib): -0.045
log2 fold change [6]: -0.08
log2 fold change (lapatinib): 0.101
log2 fold change (pictilisib): -0.035

KEAP1 (UniProt Q14145)
log2 fold change (saracatinib): -0.009
log2 fold change (sotrastaurin): -0.119
log2 fold change (alvocidib): 0.02
log2 fold change (Tubastatin A): -0.035
log2 fold change [1]: 0.054
log2 fold change (defactinib): -0.045
log2 fold change (rucaparib): 0.116
log2 fold change [2]: -0.015
log2 fold change (encorafenib): 0.059
log2 fold change [3]: -0.003
log2 fold change [4]: 0.005
log2 fold change (filanesib): 0.028
log2 fold change (zotarolimus): 0.036
log2 fold change (idasanutlin): -0.019
log2 fold change (alisertib): -0.018
log2 fold change [5]: 0.005
log2 fold change (gefitinib): 0.03
log2 fold change [6]: -0.066
log2 fold change (lapatinib): 0.007
log2 fold change (pictilisib): -0.02

MCL1 (UniProt Q07820)
log2 fold change (saracatinib): 0.011
log2 fold change (sotrastaurin): -0.114
log2 fold change (alvocidib): -0.056
log2 fold change (Tubastatin A): 0.268
log2 fold change [1]: -0.022
log2 fold change (defactinib): -0.015
log2 fold change (rucaparib): 0.029
log2 fold change [2]: -0.063
log2 fold change (encorafenib): 0.004
log2 fold change [3]: 0.047
log2 fold change [4]: -0.092
log2 fold change (filanesib): 0.029
log2 fold change (zotarolimus): 0.093
log2 fold change (idasanutlin): 0.145
log2 fold change (alisertib): -0.12
log2 fold change [5]: -0.442 (active)
log2 fold change (gefitinib): -0.18
log2 fold change [6]: 0.055
log2 fold change (lapatinib): -0.249
log2 fold change (pictilisib): -0.026

MIER1 isoform 12 (UniProt Q8N108)
UniProt Q8N108, sequence (Q8N108 whole entry, looked up): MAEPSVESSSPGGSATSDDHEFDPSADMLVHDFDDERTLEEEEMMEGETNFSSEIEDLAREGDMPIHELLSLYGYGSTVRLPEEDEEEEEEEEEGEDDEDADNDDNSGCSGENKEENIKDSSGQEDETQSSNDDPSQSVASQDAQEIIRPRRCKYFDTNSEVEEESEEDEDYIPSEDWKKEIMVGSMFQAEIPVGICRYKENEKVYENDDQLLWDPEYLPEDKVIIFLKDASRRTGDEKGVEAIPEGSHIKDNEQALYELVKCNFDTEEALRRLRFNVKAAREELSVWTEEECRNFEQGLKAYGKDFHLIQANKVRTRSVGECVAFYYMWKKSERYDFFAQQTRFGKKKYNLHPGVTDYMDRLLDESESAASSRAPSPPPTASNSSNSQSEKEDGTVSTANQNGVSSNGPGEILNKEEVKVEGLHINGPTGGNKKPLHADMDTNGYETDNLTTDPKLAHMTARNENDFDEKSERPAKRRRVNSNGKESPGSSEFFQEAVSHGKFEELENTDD
log2 fold change (saracatinib): 0.026
log2 fold change (sotrastaurin): -0.024
log2 fold change (alvocidib): -0.079
log2 fold change (Tubastatin A): 0.297 (active)
log2 fold change [1]: -0.058
log2 fold change (defactinib): -0.13
log2 fold change (rucaparib): -0.01
log2 fold change [2]: -0.056
log2 fold change (encorafenib): -0.004
log2 fold change [3]: 0.017
log2 fold change [4]: -0.041
log2 fold change (filanesib): -0.067
log2 fold change (zotarolimus): -0.015
log2 fold change (idasanutlin): -0.04
log2 fold change (alisertib): -0.023
log2 fold change [5]: -0.039
log2 fold change (gefitinib): -0.001
log2 fold change [6]: 0.014
log2 fold change (lapatinib): 0.011
log2 fold change (pictilisib): -0.066

KIF21A isoform 4 (UniProt Q7Z4S6)
UniProt Q7Z4S6, sequence (Q7Z4S6 whole entry, looked up): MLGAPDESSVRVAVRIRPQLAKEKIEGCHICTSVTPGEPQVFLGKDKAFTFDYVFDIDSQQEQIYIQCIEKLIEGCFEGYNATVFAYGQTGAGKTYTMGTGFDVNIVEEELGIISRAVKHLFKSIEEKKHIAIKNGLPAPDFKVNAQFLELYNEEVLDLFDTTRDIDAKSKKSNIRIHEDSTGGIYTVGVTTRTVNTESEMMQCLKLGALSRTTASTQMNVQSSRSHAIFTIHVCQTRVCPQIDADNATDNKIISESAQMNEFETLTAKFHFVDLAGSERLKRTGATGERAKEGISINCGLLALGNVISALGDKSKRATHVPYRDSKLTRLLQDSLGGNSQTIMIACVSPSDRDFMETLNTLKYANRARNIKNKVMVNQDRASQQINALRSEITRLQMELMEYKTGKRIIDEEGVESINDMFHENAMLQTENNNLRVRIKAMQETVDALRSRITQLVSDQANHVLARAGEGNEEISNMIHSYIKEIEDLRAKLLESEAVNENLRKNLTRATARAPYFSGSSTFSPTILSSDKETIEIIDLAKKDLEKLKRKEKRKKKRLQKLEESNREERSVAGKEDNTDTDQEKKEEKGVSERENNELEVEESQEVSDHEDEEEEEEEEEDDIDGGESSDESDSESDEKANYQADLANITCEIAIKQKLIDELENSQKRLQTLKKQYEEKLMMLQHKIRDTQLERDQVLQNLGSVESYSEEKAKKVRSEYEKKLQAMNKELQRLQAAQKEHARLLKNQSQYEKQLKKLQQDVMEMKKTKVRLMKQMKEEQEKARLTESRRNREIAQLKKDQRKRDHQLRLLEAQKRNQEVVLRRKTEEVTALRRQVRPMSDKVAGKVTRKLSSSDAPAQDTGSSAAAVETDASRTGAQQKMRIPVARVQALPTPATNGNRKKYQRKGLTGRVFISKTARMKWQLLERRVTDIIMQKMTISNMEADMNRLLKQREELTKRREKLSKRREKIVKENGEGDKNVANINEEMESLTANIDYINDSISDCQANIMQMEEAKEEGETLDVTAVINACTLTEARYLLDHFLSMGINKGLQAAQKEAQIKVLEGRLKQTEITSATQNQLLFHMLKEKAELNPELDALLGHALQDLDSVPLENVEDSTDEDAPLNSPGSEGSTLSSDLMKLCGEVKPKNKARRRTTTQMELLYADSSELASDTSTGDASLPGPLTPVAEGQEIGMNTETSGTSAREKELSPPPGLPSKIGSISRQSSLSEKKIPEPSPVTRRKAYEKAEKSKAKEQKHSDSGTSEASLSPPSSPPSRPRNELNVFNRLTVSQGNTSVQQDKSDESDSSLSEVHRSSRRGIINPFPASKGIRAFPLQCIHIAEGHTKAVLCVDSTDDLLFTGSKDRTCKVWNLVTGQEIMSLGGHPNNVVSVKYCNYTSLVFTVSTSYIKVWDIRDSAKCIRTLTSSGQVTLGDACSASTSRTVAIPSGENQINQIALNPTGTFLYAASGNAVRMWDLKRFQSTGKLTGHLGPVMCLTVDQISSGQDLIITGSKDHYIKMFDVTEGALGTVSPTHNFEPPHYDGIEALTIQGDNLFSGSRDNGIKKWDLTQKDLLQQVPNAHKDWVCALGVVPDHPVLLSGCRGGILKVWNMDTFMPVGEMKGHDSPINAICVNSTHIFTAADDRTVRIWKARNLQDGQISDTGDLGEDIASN
log2 fold change (saracatinib): 0.001
log2 fold change (sotrastaurin): -0.006
log2 fold change (alvocidib): 0.134
log2 fold change (Tubastatin A): 0.094
log2 fold change [1]: 0.001
log2 fold change (defactinib): 0.016
log2 fold change (rucaparib): 0.109
log2 fold change [2]: 0.077
log2 fold change (encorafenib): 0.175
log2 fold change [3]: -0.072
log2 fold change [4]: 0.014
log2 fold change (filanesib): 0.028
log2 fold change (zotarolimus): 0.051
log2 fold change (idasanutlin): 0.07
log2 fold change (alisertib): 0.051
log2 fold change [5]: 0.163
log2 fold change (gefitinib): -0.028
log2 fold change [6]: -0.126
log2 fold change (lapatinib): 0.001
log2 fold change (pictilisib): 0.037

JMJD6 isoform 3 (UniProt Q6NYC1)
log2 fold change (saracatinib): -0.01
log2 fold change (sotrastaurin): -0.018
log2 fold change (alvocidib): -0.076
log2 fold change (Tubastatin A): -0.122
log2 fold change [1]: 0.081
log2 fold change (defactinib): -0.188
log2 fold change (rucaparib): 0.061
log2 fold change [2]: -0.016
log2 fold change (encorafenib): 0.026
log2 fold change [3]: 0.035
log2 fold change [4]: -0.061
log2 fold change (filanesib): -0.039
log2 fold change (zotarolimus): 0.03
log2 fold change (idasanutlin): 0.019
log2 fold change (alisertib): 0.013
log2 fold change [5]: -0.088
log2 fold change (gefitinib): 0.059
log2 fold change [6]: -0.021
log2 fold change (lapatinib): -0.016
log2 fold change (pictilisib): 0.039
